# Screens from PubChem.
# MCF10A rereplic: DNA re-replication induction in MCF 10a cells. MCF 10A DNA re-replication, Hoechst nuclear intensity, 48 h. Potency, µM (highest dose often 46.1 µM), most hits filed as activators. 350,000 compounds, 2.9% hits. AID 624296; also: nearly all actives have a fitted effect of over 50% in size
# Giardia kill: kills Giardia lamblia; Giardia lamblia trophozoite viability; activity change, % at 7.66 µM, hits read low; 340,000 compounds, 0.15% hits; AID 540267; in the data active = activity change below about -80%; inconclusive = between about -30% and that limit;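 also: parasites exposed to compound for two days anaerobically before the ATP read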
#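 Luminescence from cellular ATP indicates surviving trophozoites (100 cells/well) following 48 hrs anaerobic compound treatment at 37 deg C; signal develops 15-30 min at room temperature.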
# SW480 rereplic: DNA re-replication induction in SW480 cells; SW480 DNA re-replication, Hoechst DNA content imaging, 48 h; 340,000 compounds, 1.8% hits; Potency, µM (titrated, usually from 46.1 µM), most hits filed as activators; also: nearly all actives have a fitted effect of over 55% in size
#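 Image-based read-out: total Hoechst fluorescence of nuclei (405 nm excitation, 500-530 nm emission), with hits raising the fraction of high-intensity nuclei. SW480 colon cells incubated 48 hr with compounds at 37 C.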
# ASM inhibitor: inhibitors of human secretory acid sphingomyelinase. AID 504937. P17405. Potency, µM (series often up to 57.5 µM), most hits filed as inhibitors. placental ASM, HMU-PC fluorogenic substrate, 60 min. 340,000 compounds, 0.006% hits
# Target sequence (P17405 47-631 limits assumed): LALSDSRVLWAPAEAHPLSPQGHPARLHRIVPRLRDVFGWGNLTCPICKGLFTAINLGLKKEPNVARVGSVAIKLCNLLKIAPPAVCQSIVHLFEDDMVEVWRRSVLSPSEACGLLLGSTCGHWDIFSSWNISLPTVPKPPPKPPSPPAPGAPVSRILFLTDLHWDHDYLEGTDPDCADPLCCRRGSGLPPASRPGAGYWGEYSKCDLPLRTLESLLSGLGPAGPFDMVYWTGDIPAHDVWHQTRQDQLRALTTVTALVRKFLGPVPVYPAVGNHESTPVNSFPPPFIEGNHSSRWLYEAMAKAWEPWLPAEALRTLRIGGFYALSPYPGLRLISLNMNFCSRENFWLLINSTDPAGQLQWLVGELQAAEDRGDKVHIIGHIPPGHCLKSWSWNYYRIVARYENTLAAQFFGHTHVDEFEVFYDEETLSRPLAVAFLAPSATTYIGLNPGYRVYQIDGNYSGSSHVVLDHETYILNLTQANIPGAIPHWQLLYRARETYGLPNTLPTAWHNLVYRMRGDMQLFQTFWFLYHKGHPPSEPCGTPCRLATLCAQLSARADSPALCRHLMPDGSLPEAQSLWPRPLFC
#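 Fluorogenic HMU-PC substrate (9 uM final) is turned over by placental ASM in 60 min at 37 C after a 10 min compound preincubation. Reaction ended by alkaline stop (pH 10), with fluorescence read at 386/447 nm.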
# KB-3-1 cytotox: KB-3-1 parental cell cytotoxicity; Potency, µM (top dose mostly 46.1 µM), hits mostly cytotoxic; 400,000 compounds, 1.4% hits; KB-3-1 viability, CellTiter-Glo ATP luminescence, 72 h; also: nearly all actives have a fitted effect of over 60% in size
#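 Cytotoxicity measured as CellTiter-Glo luminescence after 72 h at 37 C. Compound titrations were pinned onto drug-naive KB-3-1 parental adenocarcinoma cells grown in DMEM with 10% FBS, and normalized data fitted to concentration-response curves.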
# KB-V1 cytotox: KB-V1 MDR subline cytotoxicity. 400,000 compounds, 3.4% hits. Potency, µM (top dose mostly 46.1 µM), most hits filed as cytotoxic. KB-V1 MDR cells viability, CellTiter-Glo, 72 h; also: nearly all actives have a fitted effect of over 60% in size
#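 KB-V1, DMEM (no phenol red) + 10% FBS; cpd pin-transferred, titration series; 72 h, 37 degrees C; CellTiter-Glo, luminescence. Data normalized, curve-fit.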
# Hits are given with their value; - = inactive; ? = inconclusive; . = no result given. Only some compounds are listed: those with a hit (about 6.9% of all), similar ones and a draw of the others. Unless noted, calls follow the shape of the dose curve; as a rule, active = well fitted curve in the direction sought with a large enough effect; inconclusive = small, poorly fitted or top-dose-only effect, or another doubt; inactive = no such curve, though single readings can be large; an effect the other way counts as inactive or inconclusive.
SMILES,MCF10A rereplic,Giardia kill,SW480 rereplic,ASM inhibitor,KB-3-1 cytotox,KB-V1 cytotox
CCOC(=O)c1c(NC(=O)CCCOc2ccc(C)cc2)sc2c1CCC(C)C2 (configuration not stated),.,.,.,.,-,-
CC(C)Oc1cccc(C2CC(=O)Nc3cc4c(cc32)OCO4)c1 (configuration not stated),.,.,.,.,3.66µM,?
C/C(=N\N1CCN(C2c3ccccc3-c3ccccc32)CC1)c1ccncc1,-,-,-,-,?,18.4µM
Cc1ccc(C)c(C(=O)NC(C)CCc2ccccc2)c1 (configuration not stated),-,-,-,-,-,-
COC(=O)c1c(NC(=O)c2ccc(S(=O)(=O)N3CCCC(C)C3)cc2)sc2c1CCN(C(C)C)C2 (configuration not stated),.,.,.,.,-,-
CC(=O)N1c2ccc(S(=O)(=O)Nc3ccc(C)c(C)c3)cc2CC1C (configuration not stated),.,.,.,.,-,-
CCc1nc2ccc(C(=O)NC3CCN(Cc4ccccc4)CC3)cn2c1N(CC)Cc1cccc(Br)c1,.,.,.,.,?,8.2µM
C=CCSc1nc2ccccc2n1Cc1nnc(-c2cccs2)o1,-,-,-,-,-,6.5µM
Cc1ccn2c(NC3CCCC3)c(-c3ccncc3)nc2c1,-,-,-,-,-,-
CCOC(=O)c1c(NC(=S)NCCc2ccccc2)sc2c1CC(C(C)C)OC2 (configuration not stated),-,-,-,-,-,20.6µM
CCCN(CCC)c1ccc(/C=C/c2sc3ccccc3[n+]2CCCCI)cc1,.,.,.,.,-,-
O=C(Nc1cc(S(=O)(=O)N2CCOCC2)ccc1N1CCOCC1)c1ccccc1Cl,-,-,-,-,-,-
COc1cc(C(=O)NCC(=O)N2CCN(S(=O)(=O)c3cc(C)ccc3C)CC2)cc(OC)c1OC,?,-,8.2µM,-,3.3µM,?
Cc1ccccc1C(C)NC(=O)COC(=O)Cn1cc(C(F)(F)F)ccc1=O (configuration not stated),-,-,-,-,-,-
CC(C)c1nc(N2CCN(C(=O)c3ccco3)CC2)c(C#N)c2c1COC(C)(C)C2,?,-,-,-,?,18.4µM
CCc1ccc(S(=O)(=O)c2cn(C)c3cc(F)c(F)cc3c2=O)cc1,.,.,.,.,-,-
CCC(=O)Nc1cccc(NC(=O)c2ccc(C)c([N+](=O)[O-])c2)c1,-,-,-,-,-,15µM
CCOC(=O)C1C(=O)C(C(C)=O)C(=O)CC1CC(C)SCC (configuration not stated),-,-,-,-,-,21µM
CCOCCCNC(=O)C(c1ccc(OC)cc1)N(Cc1cccs1)C(=O)c1ccc(NC(C)=O)cc1 (configuration not stated),.,.,.,.,-,-
CCCCCCC1CCC(C(=O)NC(CCSC)C(=O)NC(C(=O)OC)C(C)C)CC1 (configuration not stated),7.31µM,-,-,-,-,-
COc1ccc(C(=O)NCCNc2nc3cc(C)cc(C)c3cc2C#N)cc1,.,.,.,.,-,?
CC(=O)NC[C@@H]1CN(c2ccc(N3CCOCC3)c(F)c2)C(=O)O1,-,.,-,.,.,.
O=C(c1ccccc1)N1CCN(C(=O)c2ccccc2)c2ccccc21,?,-,?,-,?,-
Cc1ccc(S(=O)(=O)N2CCCc3cc(NC(=O)c4ccccc4Cl)ccc32)cc1,.,.,.,.,-,-
CCOC(=O)c1c(-c2ccc(OC)cc2)csc1/N=C/N(C)C,-,-,-,-,?,23µM
SMILES,MCF10A rereplic,Giardia kill,SW480 rereplic,ASM inhibitor,KB-3-1 cytotox,KB-V1 cytotox
OCC1(CCCc2ccccc2)CCN(Cc2cnc(N3CCOCC3)s2)CC1,?,-,-,-,21µM,?
COc1ccc(CCn2c(N3CCN(C)CC3)nc3c2c(=O)[nH]c(=O)n3C)cc1,-,-,-,-,-,-
CN(C)c1ncnc2c1C(c1ccccc1)C(C)(C)O2 (configuration not stated),-,-,-,-,-,18.4µM
COc1ccc(-c2c(C(F)(F)F)oc3cc(OCC(=O)Nc4ccccc4C(F)(F)F)ccc3c2=O)cc1OC,8.2µM,-,-,-,-,?
O=C(NCCNc1ccc([N+](=O)[O-])cc1C(F)(F)F)c1ccccc1,-,-,-,-,-,16µM
CCOC(=O)c1ccc(NC(=O)C2CCCO2)cc1 (configuration not stated),-,-,-,-,-,-
c1ccc(CN2CCN(c3nc(N4CCOCC4)c4ccccc4n3)CC2)cc1,16µM,-,?,-,-,?
Cc1ccc(Nc2nc(NCc3ccco3)nc3nccnc23)cc1Cl,.,-,.,.,?,-
CCCOc1ccc(C(=O)Nc2ccc(S(=O)(=O)Nc3cc(C)nc(C)n3)cc2)cc1,-,-,-,-,-,-
CC(C)NCC(O)COC1CCC(C(C)(C)C)CC1 (configuration not stated),-,-,?,-,23µM,?
COc1ccc(C2C=C3CNS(=O)(=O)C3CC2OC(=O)c2cccs2)cc1 (configuration not stated),.,-,.,.,.,.
Clc1ccc(-c2nc3cnccn3c2Nc2ccc3c(c2)OCO3)cc1,?,-,-,-,-,-
CCOC(=O)c1ccsc1NC(=O)CCS(=O)(=O)c1ccccc1,-,-,?,-,.,.
O=C(C=P(c1ccccc1)(c1ccccc1)c1ccccc1)c1ccccc1-c1ccccc1C(=O)C=P(c1ccccc1)(c1ccccc1)c1ccccc1,-,-,13µM,?,?,-
O=C(NCc1cccc(Cl)c1)C1CCCN(c2nn3cc(-c4ccc(F)cc4)nc3s2)C1 (configuration not stated),.,.,.,.,-,-
Nc1c(C(=O)Nc2ccccc2)c2nc3ccccc3nc2n1-c1ccc(O)cc1,14.6µM,-,7.31µM,-,-,-
COc1ccc(S(=O)(=O)NCc2ccc(C(=O)N3CCc4ccccc4C3)cc2)cc1,-,-,-,-,?,5.8µM
COc1cccc(-c2cccc(NC(=O)C3CCN(Cc4ccon4)CC3)c2)c1,-,-,-,-,-,-
CC(C)Oc1ccc(CNC(=O)Cc2ccc(NC(=O)N3CCSc4ncccc43)cc2)cc1,.,.,.,.,?,-
COC(=O)c1c(NC(=O)/C=C/C(=O)O)sc(C)c1-c1ccc(C)c(C)c1,16µM,-,?,-,?,-
O=C(O)c1cc(N/N=C/c2ccc(-c3ccc(F)cc3)o2)ccc1Cl,18µM,-,18µM,-,-,-
CC(Nc1nc(-c2ccccc2F)nc2ccccc12)c1ccccc1 (configuration not stated),?,-,-,-,-,-
CC(C)n1c(O)c(N=NC(=O)Cn2ccc(C(F)(F)F)n2)c2ccccc21,?,-,-,-,?,8.2µM
